Unmarked numbers belong to inactive results. Activity calls are given as the source filed them.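 Rule for the calls: active = thallium flux through the channel raised or lowered by more than 3 SD from vehicle-only wells, actives on both sides; inactive = the rest.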
Legend:
Test in all cases: BK channel mutant inhibitors and activators – cell-based, U2OS BacMam, thallium flux, beta subunits, selectivity assay, profiling panel (AID 1259406);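 note: initial slope of Thallos dye fluorescence rise after thallium is added; log ratio against the mean of 0.3% DMSO vehicle wells on the same plate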
F380Y = conditions: U2OS BacMam BK variants, at 30 µM
F380Y/beta1 = conditions: U2OS BacMam BK variants, at 30 µM
F380Y/beta2Delta = conditions: U2OS BacMam BK variants, at 30 µM
F380Y/beta4 = conditions: U2OS BacMam BK variants, at 30 µM
[1] = target: Calcium-activated potassium channel subunit alpha-1 (Homo sapiens) + Leucine-rich repeat-containing protein 26 (Homo sapiens) (UniProt Q12791+Q2I0M4); conditions: U2OS BacMam BK variants, F380Y/Slo1WT/gamma1, at 30 µM
Chain of Calcium-activated potassium channel subunit alpha-1 (Homo sapiens) + Leucine-rich repeat-containing protein 26 (Homo sapiens) (Q2I0M4 whole entry, looked up, one chain of several): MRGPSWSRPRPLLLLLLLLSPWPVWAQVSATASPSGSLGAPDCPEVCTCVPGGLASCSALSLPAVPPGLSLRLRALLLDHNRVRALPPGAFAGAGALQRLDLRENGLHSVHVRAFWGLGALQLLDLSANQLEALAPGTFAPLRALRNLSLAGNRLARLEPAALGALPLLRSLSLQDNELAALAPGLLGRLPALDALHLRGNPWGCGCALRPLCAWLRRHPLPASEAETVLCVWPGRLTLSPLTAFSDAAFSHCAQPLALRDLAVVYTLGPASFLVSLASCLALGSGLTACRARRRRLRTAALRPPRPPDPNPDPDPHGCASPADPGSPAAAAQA

R275C = conditions: U2OS BacMam BK variants, at 30 µM
R275C/beta1 = conditions: U2OS BacMam BK variants, at 30 µM
R275C/beta2Delta = conditions: U2OS BacMam BK variants, at 30 µM
R275C/beta4 = conditions: U2OS BacMam BK variants, at 30 µM
R275C/Slo1WT/beta2 = conditions: U2OS BacMam BK variants, at 30 µM

Structure (SMILES) | log fold change Tl+ flux (F380Y) | log fold change Tl+ flux (F380Y/beta1) | log fold change Tl+ flux (F380Y/beta2Delta) | log fold change Tl+ flux (F380Y/beta4) | log fold change Tl+ flux [1] | log fold change Tl+ flux (R275C) | log fold change Tl+ flux (R275C/beta1) | log fold change Tl+ flux (R275C/beta2Delta) | log fold change Tl+ flux (R275C/beta4) | log fold change Tl+ flux (R275C/Slo1WT/beta2)
OC(Cc1ccccc1)(c1ccccc1)c1ccccc1N=Cc1ccc2c(c1)OCO2 (stereo not given) | 0.00821 | 0.0126 | -0.0347 | -0.0765 | -0.0874 | -0.0385 | -0.0387 | -0.0661 | -0.00775 | -0.0302
O=c1c(Cl)c(N2CCOCC2)cnn1-c1cnc2ccccc2n1 | -0.0015 | 0.00611 | 0.0635 | 0.0417 | 0.0667 | 0.00311 | -0.0364 | 0.032 | -0.0173 | 0.0145
Cc1ccc(I)cc1[N+](=O)[O-] | 0.00211 | -0.0212 | 0.0224 | -0.0253 | 0.0293 | 0.0178 | 0.00943 | -0.016 | 0.00957 | -0.00671
CCOC(=O)c1cnn(C(=O)c2ccc(-n3c(C)ccc3C)cc2)c1N | -0.0269 | -0.0106 | -0.0157 | -0.067 | 0.00537 | -0.0135 | -0.0219 | 0.0233 | -0.00435 | 0.0525
O=C(Nc1ccccc1)OCc1cc(-c2ccccc2)c(C(F)(F)F)s1 | -0.0321 | -0.0201 | -0.0141 | -0.21 (active) | -0.173 (active) | -0.0877 (active) | -0.141 (active) | 0.0124 | -0.0566 | -0.0586
CCOC(=O)Cn1c(=O)ccc2c(C)cc(C)nc21 | 0.0287 | -0.0128 | 0.0236 | -0.0078 | 0.0102 | -0.00247 | -0.0331 | 0.00136 | 0.00241 | -0.00135
Clc1ccc(Sc2cn[nH]c2-c2ccc3c(c2)OCCO3)cc1 | -0.025 | -0.0285 | -0.0116 | 0.0103 | -0.102 | 0.0336 | -0.00464 | -0.0611 | -0.0292 | -0.0512
CCCn1c(=O)c(Br)cn(-c2ccccc2C)c1=O | -0.00732 | -0.0448 | -0.0565 | 0.00537 | -0.011 | 0.0371 | 0.0334 | -0.00562 | 0.00534 | 0.0347
Cc1cc(C)c(C(=O)O)c(CC(C)(C)C(=O)O)c1 | 0.000395 | 0.016 | -0.00135 | -0.0155 | 0.0359 | 0.0232 | -0.00597 | 0.00899 | -0.0125 | 0.0267
CCOC(=O)c1cc(NC(=O)CC(C)(C)CC(=O)O)ccc1N1CCCCC1 | 0.0551 | 0.0365 | 0.0312 | 0.0131 | -0.0575 | 0.0216 | 0.0587 | 0.0261 | 0.0168 | 0.00209
CN1c2ccsc2C(=O)C(=NNc2cccc(C(F)(F)F)c2)S1(=O)=O | -0.0122 | 0.00552 | 0.00348 | 0.0228 | -0.0208 | -0.00855 | 0.0113 | 0.00493 | -0.00494 | -0.0248
S=c1sc2c(s1)SCC1(CS2)OCCO1 | -0.0425 | 0.0267 | -0.0279 | 0.0791 | 0.000395 | -0.0211 | -0.0642 | -0.0207 | -0.0357 | -0.00583
Cc1ccc(C(C)NC(=O)c2ccc(Cl)c(Cl)c2)c(C)c1 (stereo not given) | -0.0383 | -0.0447 | -0.0218 | -5.9e-05 | -0.119 (active) | -0.0401 | 0.0121 | -0.00757 | 0.00443 | -0.0265
